# Experimental data from PubChem BioAssay (NCATS).
# Inconclusive results are not listed. Entries that show only a call come without a potency. Calls of active or inactive are those of the source. Calls follow the shape of the dose curve; as a rule, active = well fitted cell-killing curve with a large enough effect; inconclusive = small, poorly fitted or top-dose-only effect, or effect the other way; inactive = flat fitted curve, though single readings scatter.
# System: JEG-3
# Experiment: Primary qHTS to identify gynecologic anti-cancer compounds using libraries of approved drugs and bioactive compounds (AID 1345084); also: nearly all actives have a fitted effect of over 55% in size
# Settings: Gynecologic cancer cell panel viability, ATPlite luminescence, 48 h; series mostly up to 57.5 µM
# How it was run: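 In this quantitative HTS, cell killing is estimated from loss of ATP-dependent luciferase light. Cells see five compound concentrations over a 48 h exposure.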
Structure (SMILES),Potency,"activity change, negative = cytotoxicity"
CC1=CC(=O)[C@@H](O)[C@@]2(C)C1C[C@H]1OC(=O)[C@H](O)[C@@]3(O)[C@@H](C)[C@@H](O)[C@H](O)C2[C@@]13C (some centres not stated),inactive,
CN(Cc1cccc(-c2ccncc2)c1)C(=O)Oc1ccc(-c2ccc(C(N)=O)cc2)cc1,inactive,
CN(C(=O)C(c1ccccc1)c1ccccc1)[C@H](CN1CC[C@H](O)C1)c1ccccc1,inactive,
C/C=C(\C)C(=O)OC1CC2C(CC=C3CC(OC4CC(OC)C(OC5CC(OC)C(OC6CC(OC)C(OC7CC(OC)C(O)C(C)O7)C(C)O6)C(C)O5)C(C)O4)CCC32C)C2(O)CCC(C(C)=O)C12C (configuration not stated),,-3.8% [at 11.6 µM] (inactive)
CN=C(NS(=O)(=O)c1ccc(Cl)cc1)N1C[C@H](c2ccccc2)C(c2ccc(Cl)cc2)=N1,inactive,
Cc1c(N[C@@H](c2nnc(-c3ccc(C#N)cc3)o2)[C@H](C)O)ccc(C#N)c1Cl,inactive,
CC12CCC3C(C1)c1c(cc(O)c(C(=O)c4ccccc4)c1OC3(C)C)O2 (configuration not stated),inactive,
C=C1C(=O)CC2OC2(C)CC2OC(=O)C(=C)C2C(O)C1OC(=O)/C(C)=C\C (configuration not stated),inactive,
CN1C(=O)[C@@H](Cc2c[nH]c3ccccc23)N=C(c2ccccc2F)c2ccccc21,inactive,
CCCCCCC1C(=O)O[C@H](C)[C@H](NC(=O)c2cccc(NC=O)c2O)C(=O)O[C@@H](C)[C@@H]1OC(=O)CC(C)C (some centres not stated),inactive,
C=C(C)[C@@]12O[C@@H]1[C@@]1(C)C(=CC2=O)CC[C@@H](OC(C)=O)[C@@H]1C,inactive,
c1ccc([C@@H]2C[C@H]2NC2CCNCC2)cc1,inactive,
